# In the supplement of paper PMC8728848:
# This excerpt belongs to a sample that is enriched for the strongest signals.
# B1: FimA-N1 (Actinomyces oris) (protein)
# chain: MHHHHHHSSGVDLGTENLYFQSNATETPNYGNIKTDATGSLVIHKHLTGGGKDIGTPTGTAQNADDKGPAVEGVVFTAYPITDINLKDPAGWDTISNLSRTGVPDSACANPAAPTLGAHQFGTPKVSPATTKEGLATITEMPVQAYLVCETTTPGDIVQKAKPFVVTIPHPNTAAGADGQWIYDVNVYPKNEAIDVDKTIQAQK
# How the values were obtained:
# Test in all cases: glycan array binding signal (z-score within array); higher = stronger binding
# Conditions in all cases: glycan notation: IUPAC condensed, linker removed
# [1] = biological target: Fuc(a1-2)Gal(b1-3)GalNAc(b1-3)Gal
# How it was run: (§1)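 The binding signal is a Z-score computed within each array and averaged over linkers. Arrays of the same protein sequence at different concentrations or buffers were also averaged together. Data originate from 3228 arrays in the Consortium for Functional Glycomics database, kept only where the protein sequence was available.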
# [2] = biological target: Fuc(a1-2)Gal(b1-3)GalNAc(b1-3)Gal(a1-4)Gal(b1-4)Glc
# How it was run: as §1
# Fuc(a1-2)Gal(b1-3)GlcNAc = biological target: Fuc(a1-2)Gal(b1-3)GlcNAc
# How it was run: as §1
# [3] = biological target: Fuc(a1-2)[Gal(a1-3)]Gal(b1-3)GalNAc(b1-3)Gal(a1-4)Gal(b1-4)Glc
# How it was run: as §1
# [4] = biological target: Fuc(a1-2)[Gal(a1-3)]Gal(b1-3)GlcNAc
# How it was run: as §1
# [5] = biological target: Fuc(a1-2)[GalNAc(a1-3)]Gal(b1-4)GlcNAc(b1-3)Gal(b1-4)GlcNAc(b1-3)Gal(b1-4)GlcNAc
# How it was run: as §1
# [6] = biological target: Fuc(a1-2)[GalNAc(a1-3)]Gal(b1-4)[Fuc(a1-3)]GlcNAc
# How it was run: as §1
# [7] = biological target: Fuc(a1-2)[GalNAc(b1-3)]Gal
# How it was run: as §1
# Fuc(a1-3)GlcNAc = biological target: Fuc(a1-3)GlcNAc
# How it was run: as §1
# [8] = biological target: Fuc(a1-3)[Gal(b1-4)]GlcNAc(b1-2)Man
# How it was run: as §1
# Gal(a1-3)Gal(b1-3)GlcNAc = biological target: Gal(a1-3)Gal(b1-3)GlcNAc
# How it was run: as §1
# [9] = biological target: Gal(a1-3)Gal(b1-3)GlcNAc(b1-2)Man(a1-3)[Gal(a1-3)Gal(b1-3)GlcNAc(b1-2)Man(a1-6)]Man(b1-4)GlcNAc(b1-4)GlcNAc
# How it was run: as §1
# [10] = biological target: Gal(a1-3)Gal(b1-4)GlcNAc(b1-3)GalNAc
# How it was run: as §1
# [11] = biological target: Gal(a1-4)Gal(b1-4)GlcNAc(b1-2)Man(a1-3)[Gal(a1-4)Gal(b1-4)GlcNAc(b1-2)Man(a1-6)]Man(b1-4)GlcNAc(b1-4)GlcNAc
# How it was run: as §1
# Gal(b1-2)Gal = biological target: Gal(b1-2)Gal
# How it was run: as §1
# Gal(b1-3)Gal(b1-4)GlcNAc = biological target: Gal(b1-3)Gal(b1-4)GlcNAc
# How it was run: as §1
# [12] = biological target: Gal(b1-3)GalNAc(a1-3)[Fuc(a1-2)]Gal(b1-4)GlcNAc
# How it was run: as §1
# [13] = biological target: Gal(b1-3)GlcNAc(b1-2)Man(a1-3)[Gal(b1-3)GlcNAc(b1-2)Man(a1-6)]Man(b1-4)GlcNAc(b1-4)[Fuc(a1-6)]GlcNAc
# How it was run: as §1
# [14] = biological target: Gal(b1-3)GlcNAc(b1-2)[Gal(b1-3)GlcNAc(b1-6)]Man(a1-6)[Gal(b1-3)GlcNAc(b1-2)Man(a1-3)]Man(b1-4)GlcNAc(b1-4)GlcNAc
# How it was run: as §1
# Gal(b1-4)Gal = biological target: Gal(b1-4)Gal
# How it was run: as §1
# Gal(b1-4)GlcNAc = biological target: Gal(b1-4)GlcNAc
# How it was run: as §1
# [15] = biological target: Gal(b1-4)GlcNAc(b1-2)[Gal(b1-4)GlcNAc(b1-4)]Man(a1-3)[Gal(b1-4)GlcNAc(b1-2)[Gal(b1-4)GlcNAc(b1-6)]Man(a1-6)]Man(b1-4)GlcNAc(b1-4)GlcNAc
# How it was run: as §1
# [16] = biological target: Gal(b1-4)GlcNAc(b1-3)Gal(b1-4)GlcNAc(b1-3)Gal(b1-4)GlcNAc(b1-3)Gal(b1-4)GlcNAc(b1-2)[Gal(b1-4)GlcNAc(b1-3)Gal(b1-4)GlcNAc(b1-3)Gal(b1-4)GlcNAc(b1-3)Gal(b1-4)GlcNAc(b1-6)]Man(a1-6)[Gal(b1-4)GlcNAc(b1-3)Gal(b1-4)GlcNAc(b1-3)Gal(b1-4)GlcNAc(b1-3)Gal(b1-4)GlcNAc(b1-2)Man(a1-3)]Man(b1-4)GlcNAc(b1-4)[Fuc(a1-6)]GlcNAc
# How it was run: as §1
# [17] = biological target: Gal(b1-4)GlcNAc(b1-3)Gal(b1-4)GlcNAc(b1-3)Gal(b1-4)GlcNAc(b1-3)Gal(b1-4)GlcNAc(b1-3)Gal(b1-4)GlcNAc(b1-2)Man(a1-3)[Gal(b1-4)GlcNAc(b1-3)Gal(b1-4)GlcNAc(b1-3)Gal(b1-4)GlcNAc(b1-3)Gal(b1-4)GlcNAc(b1-3)Gal(b1-4)GlcNAc(b1-2)Man(a1-6)]Man(b1-4)GlcNAc(b1-4)GlcNAc
# How it was run: as §1
# [18] = biological target: Gal(b1-4)GlcNAc(b1-3)Gal(b1-4)[Fuc(a1-3)]GlcNAc(b1-3)Gal(b1-4)[Fuc(a1-3)]GlcNAc
# How it was run: as §1
# Gal3S(b1-3)GlcNAc = biological target: Gal3S(b1-3)GlcNAc
# How it was run: as §1
# Gal3S(b1-4)Glc6S = biological target: Gal3S(b1-4)Glc6S
# How it was run: as §1
# [19] = biological target: Gal3S(b1-4)[Fuc(a1-3)]Glc6S
# How it was run: as §1
# [20] = biological target: Gal3S(b1-4)[Fuc(a1-3)]GlcNAc6S
# How it was run: as §1
# Gal4S6S(b1-4)GlcNAc = biological target: Gal4S6S(b1-4)GlcNAc
# How it was run: as §1
# Gal6S(b1-4)GlcNAc = biological target: Gal6S(b1-4)GlcNAc
# How it was run: as §1
# [21] = biological target: GalNAc(b1-3)Gal(a1-4)Gal(b1-4)GlcNAc
# How it was run: as §1
# [22] = biological target: GalNAc(b1-3)Gal(a1-6)Gal(b1-4)Glc
# How it was run: as §1
# GalNAc(b1-4)GlcNAc = biological target: GalNAc(b1-4)GlcNAc
# How it was run: as §1
# [23] = biological target: GlcNAc(a1-4)Gal(b1-4)GlcNAc
# How it was run: as §1
# [24] = biological target: GlcNAc(a1-4)Gal(b1-4)GlcNAc(b1-3)Gal(b1-4)[Fuc(a1-3)]GlcNAc(b1-3)Gal(b1-4)[Fuc(a1-3)]GlcNAc
# How it was run: as §1
# [25] = biological target: GlcNAc(b1-3)Gal(b1-4)GlcNAc(b1-2)Man(a1-3)[GlcNAc(b1-3)Gal(b1-4)GlcNAc(b1-2)Man(a1-6)]Man(b1-4)GlcNAc(b1-4)[Fuc(a1-6)]GlcNAc
# How it was run: as §1
# Kdn(a2-3)Gal(b1-4)Glc = biological target: Kdn(a2-3)Gal(b1-4)Glc
# How it was run: as §1
# [26] = biological target: Neu5Ac(a2-3)Gal(b1-3)GlcNAc(b1-3)Gal(b1-4)GlcNAc
# How it was run: as §1
# [27] = biological target: Neu5Ac(a2-3)Gal(b1-3)GlcNAc(b1-6)GalNAc
# How it was run: as §1
# [28] = biological target: Neu5Ac(a2-3)Gal(b1-4)GlcNAc(b1-2)Man(a1-3)[Neu5Ac(a2-6)Gal(b1-4)GlcNAc(b1-2)Man(a1-6)]Man(b1-4)GlcNAc(b1-4)GlcNAc
# How it was run: as §1
# [29] = biological target: Neu5Ac(a2-3)Gal(b1-4)GlcNAc(b1-2)[Neu5Ac(a2-3)Gal(b1-4)GlcNAc(b1-6)]Man(a1-6)[Neu5Ac(a2-3)Gal(b1-4)GlcNAc(b1-2)Man(a1-3)][GlcNAc(b1-4)]Man(b1-4)GlcNAc(b1-4)GlcNAc
# How it was run: as §1
# [30] = biological target: Neu5Ac(a2-3)Gal(b1-4)GlcNAc(b1-3)Gal
# How it was run: as §1
# [31] = biological target: Neu5Ac(a2-3)Gal(b1-4)GlcNAc(b1-3)Gal(b1-4)GlcNAc(b1-3)Gal(b1-4)GlcNAc(b1-2)Man(a1-3)[Neu5Ac(a2-3)Gal(b1-4)GlcNAc(b1-3)Gal(b1-4)GlcNAc(b1-3)Gal(b1-4)GlcNAc(b1-2)Man(a1-6)]GalNAc
# How it was run: as §1
# [32] = biological target: Neu5Ac(a2-3)Gal(b1-4)GlcNAc(b1-3)[Neu5Ac(a2-3)Gal(b1-4)GlcNAc(b1-6)]GalNAc
# How it was run: as §1
# [33] = biological target: Neu5Ac(a2-3)Gal(b1-4)GlcNAc(b1-6)[Gal(b1-3)]GalNAc
# How it was run: as §1
# [34] = biological target: Neu5Ac(a2-6)Gal(b1-3)GlcNAc(b1-3)[Gal(b1-4)GlcNAc(b1-6)]Gal(b1-4)Glc
# How it was run: as §1
# [35] = biological target: Neu5Ac(a2-6)Gal(b1-4)GlcNAc(b1-2)Man(a1-3)[Gal(b1-4)GlcNAc(b1-2)Man(a1-6)]Man(b1-4)GlcNAc(b1-4)GlcNAc
# How it was run: as §1
# [36] = biological target: Neu5Ac(a2-6)Gal(b1-4)GlcNAc(b1-6)[Gal(b1-3)GlcNAc(b1-3)]Gal(b1-4)Glc
# How it was run: as §1
# [37] = biological target: Neu5Ac(a2-6)GlcNAc(b1-4)GlcNAc(b1-4)GlcNAc
# How it was run: as §1
binder,measurement,setting,value
B1,glycan array binding signal (z-score),[1],2.83
same,glycan array binding signal (z-score),[2],-0.245
same,glycan array binding signal (z-score),Fuc(a1-2)Gal(b1-3)GlcNAc,-0.136
same,glycan array binding signal (z-score),[3],0.011
same,glycan array binding signal (z-score),[4],1.81
same,glycan array binding signal (z-score),[5],-0.23
same,glycan array binding signal (z-score),[6],0.129
same,glycan array binding signal (z-score),[7],1.69
same,glycan array binding signal (z-score),Fuc(a1-3)GlcNAc,-0.336
same,glycan array binding signal (z-score),[8],0.002
same,glycan array binding signal (z-score),Gal(a1-3)Gal(b1-3)GlcNAc,1.89
same,glycan array binding signal (z-score),[9],-0.21
same,glycan array binding signal (z-score),[10],-0.363
same,glycan array binding signal (z-score),[11],0.207
same,glycan array binding signal (z-score),Gal(b1-2)Gal,1.45
same,glycan array binding signal (z-score),Gal(b1-3)Gal(b1-4)GlcNAc,-0.145
same,glycan array binding signal (z-score),[12],-0.448
same,glycan array binding signal (z-score),[13],-0.504
same,glycan array binding signal (z-score),[14],3.13
same,glycan array binding signal (z-score),Gal(b1-4)Gal,-0.308
same,glycan array binding signal (z-score),Gal(b1-4)GlcNAc,-0.171
same,glycan array binding signal (z-score),[15],-0.483
same,glycan array binding signal (z-score),[16],1.54
same,glycan array binding signal (z-score),[17],3.32
same,glycan array binding signal (z-score),[18],-0.434
same,glycan array binding signal (z-score),Gal3S(b1-3)GlcNAc,-0.055
same,glycan array binding signal (z-score),Gal3S(b1-4)Glc6S,3.06
same,glycan array binding signal (z-score),[19],1.9
same,glycan array binding signal (z-score),[20],7.57
same,glycan array binding signal (z-score),Gal4S6S(b1-4)GlcNAc,0.072
same,glycan array binding signal (z-score),Gal6S(b1-4)GlcNAc,0.396
same,glycan array binding signal (z-score),[21],0.521
same,glycan array binding signal (z-score),[22],-0.352
same,glycan array binding signal (z-score),GalNAc(b1-4)GlcNAc,-0.187
same,glycan array binding signal (z-score),[23],-0.509
same,glycan array binding signal (z-score),[24],0.476
same,glycan array binding signal (z-score),[25],-0.002
same,glycan array binding signal (z-score),Kdn(a2-3)Gal(b1-4)Glc,0.117
same,glycan array binding signal (z-score),[26],-0.463
same,glycan array binding signal (z-score),[27],0.079
same,glycan array binding signal (z-score),[28],-0.244
same,glycan array binding signal (z-score),[29],-0.572
same,glycan array binding signal (z-score),[30],-0.466
same,glycan array binding signal (z-score),[31],2.52
same,glycan array binding signal (z-score),[32],-0.03
same,glycan array binding signal (z-score),[33],-0.173
same,glycan array binding signal (z-score),[34],-0.454
same,glycan array binding signal (z-score),[35],6.46
same,glycan array binding signal (z-score),[36],-0.313
same,glycan array binding signal (z-score),[37],0.006
